Laboratory results published in PubChem BioAssay AID463075 (University of Pittsburgh Molecular Library Screening Center, 2010).
Among all 220,000 compounds or so, about 150 (0.068%) were called active.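 Rule for the calls: active = activation, meaning protection from cell death, of at least 50% relative to plate controls; inactive = activation below 50%.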 For the sample, actives were picked, then their nearest neighbours and some compounds at random.

assay: inhibitors of TNF-alpha triggered necroptosis, primary screen, cell-based, Jurkat FADD-/-, single concentration (AID 463075); conditions: Jurkat FADD-/- TNF necroptosis rescue, ATP luminescence, 24 h; at 10 µM; active compounds read high; 0 = TNF only, 100 = no-TNF cells;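 note: necroptosis triggered by 40 ng/mL TNF-alpha added together with compound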

Row | SMILES | activation (protection from cell death)
1 | O=C1OCC2=C1C(c1ccccc1)CC(=O)N2c1cccc(F)c1 (configuration not stated) | -0.757% (inactive)
2 | Cc1c([N+](=O)[O-])c(N)nn1C | 0.221% (inactive)
3 | Cc1ccc(NC(=O)c2cccs2)cc1S(=O)(=O)N(C)C | 1.75% (inactive)
4 | Cc1nn(C)c(C)c1S(=O)(=O)N1CCC(CO)(Cc2ccc(Cl)cc2)CC1 | -0.682% (inactive)
5 | CC(C)(C)c1ccc(/C=C2\SC(=O)N=C2N)cc1 | 2.08% (inactive)
6 | O=C(CCCOc1ccc(Cl)cc1Cl)NNC(=O)C1CCC1 | 3.99% (inactive)
7 | CCOC(=O)c1c(N)sc2c1CCCC2=O | -2.66% (inactive)
8 | Cc1nc2ccccc2nc(=O)c1NNc1ccc([N+](=O)[O-])cc1 | 3.59% (inactive)
9 | Cc1cc(=O)oc2cc(OCC3CC(c4ccccc4Cl)=NO3)ccc12 (configuration not stated) | -15.7% (inactive)
10 | Cc1ccc(C(=O)/C=C/Nc2ccc(S(=O)(=O)Nc3onc(C)c3C)cc2)cc1 | 1.49% (inactive)
11 | CCc1cccc(CC)c1NC(=S)Nc1ccc2cn[nH]c2c1 | -5.25% (inactive)
12 | Oc1ccccc1C=NC1CCCCC1N=Cc1ccccc1O (configuration not stated) | 0.233% (inactive)
13 | CCCN(CC(=O)Nc1ccc(C(N)=O)cc1)CC(=O)Nc1ccccc1C | 8.38% (inactive)
14 | N#CC1(NC(=O)COc2ccc3oc4ccccc4c3c2)CCCCC1 | 1.8% (inactive)
15 | C=CCNC(=O)c1sc(SC)cc1-c1ccc(Cl)cc1 | -2.68% (inactive)
16 | COc1cc(OC)cc(/C(N)=N/O)c1 | 4.62% (inactive)
17 | CCOC(=O)CNC(=O)N1c2ccccc2Sc2ccccc21 | -1.84% (inactive)
18 | COC(=O)c1ccc(CSc2ccccc2C)o1 | 6.63% (inactive)
19 | COC(=O)c1ccc(Cc2ccccc2)o1 | 55.2% (active)
20 | CC(C)N(C(=O)Cn1cc(SCC(=O)N2CCCC2)c2ccccc21)C(C)C | 1.35% (inactive)
21 | Clc1ccc(-c2cc(C3CCNCC3)[nH]n2)c(Cl)c1 | 4.13% (inactive)

Row | SMILES | activation (protection from cell death)
22 | CCCC(=O)n1nc(NCc2ccc(OC)cc2)nc1NCc1ccc(OC)cc1 | 2.21% (inactive)
23 | CCNc1nc(NCC)nc(N/N=C/c2ccc(O)c(OC)c2)n1 | 22.3% (inactive)
24 | C=C(Cl)COC(=O)C1C2C=CC(C2)C1C(=O)O (configuration not stated) | -1.48% (inactive)
25 | C/C(CCc1ccccc1)=N\NC(=O)c1ccc(CN2CCOCC2)cc1 | 0.488% (inactive)
26 | Cc1csc(Nc2ccc(Cl)cc2)[n+]1-c1ccc(Cl)cc1 | 52.7% (active)
27 | Cc1nnsc1C(=O)N/N=C/c1ccccc1Cl | 3.7% (inactive)
28 | Cc1ccc(O)c(-c2cc(C(=O)NCc3ccccc3)[nH]n2)c1 | -18.4% (inactive)
29 | O=C(Nc1ccn(Cc2ccccc2F)n1)c1ccc(COc2ccc(Cl)cc2Cl)o1 | -6.7% (inactive)
30 | CCCc1cc(=S)n2c([nH]c3ccccc32)c1C#N | -1.86% (inactive)
31 | O=C(NC(Cc1c[nH]c2ccccc12)C(=O)N/N=C/c1ccc(Br)cc1)c1cccs1 (configuration not stated) | -2.26% (inactive)
32 | CS(=O)(=O)c1ccc2nc(NC(=O)c3ccc(N4CCCC4=O)cc3)sc2c1 | -0.943% (inactive)
33 | CCOC(=O)/C=c1\s/c(=C\c2ccc(C#N)cc2)c(=O)n1CC(=O)Nc1cccc(C)c1C | 0.5% (inactive)
34 | C=CCNc1nc(N)c(C(=C(C#N)C#N)c2ccccc2)s1 | -6.24% (inactive)
35 | C/C(=N\N=C(N)N)c1ccc(Cl)cc1 | 2.76% (inactive)
36 | Cc1nnsc1C(=O)NCc1c(F)cccc1Cl | 72.6% (active)
37 | OCC1(CCc2ccccc2)CCN(Cc2ccc3nsnc3c2)CC1 | 1.53% (inactive)
38 | COC(=O)C1CCN(CC(N)=O)CC1 | 1.78% (inactive)
39 | Cn1nccc1NC(=O)Nc1ccc(OC(F)(F)F)cc1 | 2.9% (inactive)
40 | Cc1c(CN2CCCCC2)c(O)n(CCO)c(=O)c1C#N | -0.121% (inactive)
41 | COc1cccc(C2c3[nH]c4ccccc4c3CCN2Cc2cccc(C)n2)c1 (configuration not stated) | 0.616% (inactive)
42 | Cc1cccc(C(=O)N2CCc3c([nH]c4ccccc34)C2CC(C)C)n1 (configuration not stated) | 1.18% (inactive)

Row | SMILES | activation (protection from cell death)
43 | CCOc1ccccc1NC(=O)C12CC3CC(C1)CC(c1ccc(C)cc1)(C3)C2 | -1.89% (inactive)
44 | N#Cc1c(N2CCCCC2)nc(N)c2c(N)nc(SCC(=O)O)cc12 | -7.92% (inactive)
45 | O=C(N/N=C1\CCSC1)c1cc(Cl)ccc1O | -0.00524% (inactive)
46 | COc1ccc(NC(=O)C2=C(C)NC(=O)NC2c2ccccc2[N+](=O)[O-])cc1 (configuration not stated) | 0.73% (inactive)
47 | CCOC(=O)C1=C(CC)Nc2ccccc2N=C1NC(=O)c1cccc(S(=O)(=O)N2CCCC2)c1 | -3.1% (inactive)
48 | COc1ccccc1C(=O)CSc1cccc[n+]1[O-] | -0.693% (inactive)
49 | COc1ccc(/C(=N\O)c2nccc3cc(OC)c(OC)cc23)cc1OC | 0.543% (inactive)
50 | Nc1c(-c2cccc(Cl)c2)cnn1-c1cccc([N+](=O)[O-])c1 | -1.25% (inactive)
51 | CCCCS(=O)c1snnc1C (configuration not stated) | -0.406% (inactive)
52 | COc1cccc(OCCCN2CCCCCC2)c1 | 1.03% (inactive)
53 | CC(=O)Nc1nc2c(s1)C(=O)NCC(C)(C)C2 | 0.16% (inactive)
54 | COc1ccccc1CNC(=O)CN1CCC(n2cnc3cc(F)ccc32)CC1 | 4.48% (inactive)
55 | Cc1cc([N+](=O)[O-])nn1CC(=O)Nc1ccc(Cc2ccncc2)cc1 | 3.27% (inactive)
56 | COc1ccc(OCc2cn3c(C)cc(C)nc3n2)cc1 | 1.17% (inactive)
57 | CN(C(=O)c1c(Cl)cnn1C)C12CC3CC(CC(C3)C1)C2 | -0.801% (inactive)
58 | CCCN=C1NC(=O)C(CC(=O)NCCc2ccc(OC)c(OC)c2)S1 (configuration not stated) | 1.06% (inactive)
59 | Cc1ccc(C2NC(=S)NC3=C2N2CCC3CC2)cc1 (configuration not stated) | 1.6% (inactive)
60 | O=C(Cc1c(F)cccc1Cl)Nc1ncc([N+](=O)[O-])s1 | 59.9% (active)
61 | CCOC(=O)CN(C(=O)COc1nc(-c2ccccc2)cc(C)c1C#N)c1ccc(F)cc1 | 0.588% (inactive)
62 | Cc1n[nH]c(=O)nc1N/N=C/c1cccs1 | -6.4% (inactive)
